Structures can show the parent of a compound that is named as a salt. Some results are limits rather than exact numbers.

For one test, the system named is thyroid hormone receptor (endogenous TRα and TRβ). Also noted: species or system GH3-TRE-Luc (rat pituitary); GH3-TRE-Luc luciferase reporter, antagonist mode against 1 nM T3, loss of signal, qHTS. The following applies: antagonist mode, 1 nM T3, no GH3 cytotoxicity hit, read-out: Average AC50 (uM) GH3-TRE-Antag.
As usually defined, the AC50 is the concentration giving half of the maximal activity seen. Take `Oc1ccc(Cl)c(Cl)c1` [3,4-Dichlorophenol]: the AC50 worked out at 59.5 µM.

On to `Clc1ccccc1-c1ccccc1Cl` [2,2'-Dichlorobiphenyl], for which the AC50 is greater than 100 µM.

As for `CN(C)c1ccc(C(c2ccccc2)c2ccc(N(C)C)cc2)cc1` [Leucomalachite green], the half-maximal activity concentration (AC50) came out at 20.8 µM.

Consider `COc1ccc2c(c1)[C@]13CCCC[C@@H]1[C@H](C2)N(C)CC3` [Dextromethorphan hydrobromide monohydrate], for which the AC50 came to 21.1 µM.

In the case of `C=C(Cl)CSC(=S)N(CC)CC` [Sulfallate], the AC50 was 86.5 µM.

For `O=C1C(=O)c2cccc3cccc1c23` [Acenaphthenequinone], the AC50 worked out at 76.1 µM.

In the case of `C[C@]12CCC(=O)C=C1CC[C@@H]1[C@@H]2CC[C@@]2(C)[C@H]1CC[C@]2(C)O` [17-Methyltestosterone], the AC50 is 46 µM.

Take `CCN(CC)c1nc(C)cc(OP(=S)(OC)OC)n1` [Pirimiphos-methyl]: the AC50 was found to be 57.1 µM.

As to `CCOP(=S)(OCC)Oc1cnc2ccccc2n1` [Quinalphos], the concentration at half-maximal activity (AC50) stood at 55.1 µM.

As for `CC(C)=CCN1CC[C@]2(C)c3cc(O)ccc3C[C@H]1[C@H]2C` [(+)-Pentazocine succinate], the AC50 is 37.2 µM.

As to `CCOP(=S)(OCC)SC(CCl)N1C(=O)c2ccccc2C1=O` (stereo not drawn) [Dialifor], the AC50 is greater than 90 µM.

As to `CCOP(=S)(OCC)Oc1cc(C)nc(C(C)C)n1` [Diazinon], the AC50 was 46.4 µM.

As to `CCOP(=S)(OCC)SCSC(C)(C)C` [Terbufos], the AC50 is 85 µM.

In the case of `COP(=S)(OC)Oc1ccc([N+](=O)[O-])cc1Cl` [Dicapthon], the AC50 worked out at 79 µM.

With `CCOP(=S)(OCC)SCSP(=S)(OCC)OCC` [Ethion], the AC50 is 71.9 µM.

On to `C[C@]12CCC(=O)C=C1CC[C@@H]1[C@@H]2CC[C@]2(C)C(=O)CC[C@@H]12` [4-Androstene-3,17-dione], for which the AC50 is greater than 50 µM.

In the case of `O=C(Nc1ccccc1)Nc1cnns1` [Thidiazuron], the AC50 is 76.7 µM.

Consider `CNC(=O)Oc1ccccc1C(=O)Nc1ccccc1` [Anilamate], for which the AC50 was greater than 50 µM.

Take `CCc1cc2c(s1)-n1c(C)nnc1CN=C2c1ccccc1Cl` [Etizolam]: the AC50 was greater than 50 µM.

With `COP(=S)(OC)Oc1nc(Cl)c(Cl)cc1Cl` [Chlorpyrifos-methyl], the AC50 was found to be 78.8 µM.

As for `CCCCSP(=O)(SCCCC)SCCCC` [Tribufos], the AC50 was determined as 50.4 µM.

Consider `O=c1c2ccccc2c(=O)c2c1cc(Cl)c1[nH]c3c([nH]c12)c(Cl)cc1c(=O)c2ccccc2c(=O)c13` [D&C Blue No. 9], for which the AC50 is 57.8 µM.

In the case of `c1ccc2c(c1)sc1ccccc12` [Dibenzothiophene], the AC50 came to 33.4 µM.

Take `Oc1ccc(Cl)c(Cl)c1Cl` [2,3,4-Trichlorophenol]: the AC50 stood at 87.3 µM.

As to `Brc1ccc(Oc2cc(Br)c(Br)cc2Br)c(Br)c1` [2,2',4,4',5-Pentabromodiphenyl ether], the AC50 is 39.4 µM.

As for `CC(=O)[C@H]1CC[C@H]2[C@@H]3CC[C@@H]4C[C@H](O)CC[C@]4(C)[C@H]3CC[C@]12C` [Eltanolone], the AC50 was found to be 13.6 µM.

In the case of `Cc1ccc2c(c1)[C@]13CCCC[C@@H]1[C@H](C2)N(C)CC3` [Dimemorfan phosphate], the AC50 was determined as 42.3 µM.

As to `CCOP(=S)(OCC)Oc1ccc(Cl)cc1Cl` [Dichlofenthion], the AC50 came to 71.5 µM.

Consider `N#CSCc1ccccc1` [Benzyl thiocyanate], for which the AC50 turned out to be 56.4 µM.

Consider `Clc1nc(Cl)nc(Cl)n1` [2,4,6-Trichloro-s-triazine], for which the AC50 was greater than 90 µM.

As for `Clc1cc(Cl)c(-c2cc(Cl)c(Cl)cc2Cl)cc1Cl` [2,2',4,4',5,5'-Hexachlorobiphenyl], the half-maximal activity concentration (AC50) came to 35.4 µM.

Turning to `CCCSP(=S)(OCC)Oc1ccc(Cl)cc1Cl` (stereo not drawn) [Prothiofos], the AC50 stood at 86.7 µM.

For the compound `COP(=S)(OC)Oc1ccc(S(=O)(=O)N(C)C)cc1` [Famphur], the AC50 is greater than 50 µM.

Still in this test, the particulars now being: read-out: Average AC50 (uM) GH3-TRE-Antag; 24 h; antagonist.
For the compound `Cc1ccc(OP(=O)(Oc2ccc(C)cc2C)Oc2ccc(C)cc2C)c(C)c1` [TXP], the AC50 amounted to 70.6 µM.

Regarding `CN(C)CCc1c[nH]c2cccc(O)c12` [Psilocin], the AC50 came to 91 µM.

As to `CC[C@]1(O)CC[C@H]2[C@@H]3CCC4=CCCC[C@@H]4[C@H]3CC[C@@]21C` [Ethylestrenol], the AC50 is 7.8 µM.

For `Cc1nnc2n1-c1ccc(Cl)cc1C(c1ccccc1)=NC2` [Alprazolam], the AC50 turned out to be 41.3 µM.

In the case of `O=C1Nc2ccc(Cl)cc2C(c2ccccc2)=NC1O` (stereo not drawn) [Oxazepam], the AC50 was greater than 50 µM.

On to `O=C1CN=C(c2ccccc2)c2cc(Cl)ccc2N1CC1CC1` [Prazepam], for which the AC50 is greater than 50 µM.

The values are drawn from PMC6792352, “Limited Chemical Structural Diversity Found to Modulate Thyroid Hormone Receptor in the Tox21 Chemical Library” (Environmental Health Perspectives, 2019).
